Compound activity deposited in PubChem by National Center for Advancing Translational Sciences (NCATS).
NPC1 promoter act = activators of NPC1 promoter. Potency, µM (highest dose often 9.22 µM), without a hit: at the highest dose activation, hits mostly activators. 320,000 tested, 2.4% active. AID 485313. Huh7 NPC1 promoter luciferase reporter, 24 h; note: % of control where 0% means no effect; nearly all actives have a fitted effect of over 60% in size
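Quantitative HTS used a cell-based reporter: Huh7 cells stably bearing the NPC1 promoter upstream of luciferase were treated with compounds for 24 h, and promoter activation was read as luminescence.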
FLuc modulator = inhibits or activates purified firefly luciferase, miR-21 counter-screen | P08659 | purified FLuc, Km substrates, luminescence inhibition | Potency, µM (series often up to 57.5 µM), for inactives: top-dose activity change, negative = inhibition, hits mostly inhibitors | 360,000 tested, 6.9% active | AID 588342;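 note: plate controls were vehicle for no effect and reference inhibitor for full effect; nearly all actives have a fitted effect of over 55% in size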
Target sequence (P08659 whole entry, looked up): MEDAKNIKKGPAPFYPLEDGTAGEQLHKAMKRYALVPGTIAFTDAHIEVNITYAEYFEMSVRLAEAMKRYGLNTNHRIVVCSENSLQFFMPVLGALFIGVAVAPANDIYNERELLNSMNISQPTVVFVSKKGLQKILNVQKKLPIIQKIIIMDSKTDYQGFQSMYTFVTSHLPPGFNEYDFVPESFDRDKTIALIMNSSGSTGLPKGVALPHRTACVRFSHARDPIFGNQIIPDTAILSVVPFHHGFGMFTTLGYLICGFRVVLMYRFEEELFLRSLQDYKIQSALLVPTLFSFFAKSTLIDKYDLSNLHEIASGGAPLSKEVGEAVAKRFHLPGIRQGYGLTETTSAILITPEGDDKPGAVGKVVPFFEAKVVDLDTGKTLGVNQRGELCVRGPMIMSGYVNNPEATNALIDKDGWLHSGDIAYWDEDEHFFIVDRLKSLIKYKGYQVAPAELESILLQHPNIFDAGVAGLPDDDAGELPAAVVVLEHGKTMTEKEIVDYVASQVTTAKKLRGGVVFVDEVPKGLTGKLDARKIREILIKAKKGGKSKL
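Purified P. pyralis luciferase (10nM final) with 10uM D-luciferin and 10uM ATP (Km levels) in 50mM Tris acetate pH 7.5, 10mM Mg acetate, 0.01% Tween-20, 0.05% BSA; qHTS 6-point titration, ~60 µM downward; luminescence read.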
SMN2 splice up = SMN2 splice variant enhancement; HEK293 SMN2-luciferase splicing reporter, luminescence, 30-36 h; AID 1458; 210,000 tested, 2.8% active; Potency, µM (doses to about 46.1 µM), inactives show at the top dose activity change, positive = activation, hits mostly activators; note: % of control where 0% means no effect; nearly all actives have a fitted effect of over 55% in size
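HEK293 cells carry an SMN2 […]–luciferase reporter in which exon 7 inclusion puts luciferase in frame. Cells were plated 10-12 h before compound addition, then incubated 30-36 h at 37C. ONE-Glo luminescence was read; sodium butyrate at 4.5 mM final served as control.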
Rab9 prom act = activates the Rab9 promoter; Huh7 Rab9 promoter-luciferase reporter, luminescence, 24 h; 320,000 tested, 2.8% active; Potency, µM (doses to about 9.22 µM), for inactives: at the highest dose activation, negative = inhibition, actives largely listed as activators; AID 485297; note: % of control where 0% means no effect; nearly all actives have a fitted effect of over 60% in size
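Cell-based reporter: Huh7 stable for Rab9 promoter-driven luciferase, plated in reduced-serum medium with 10% FBS at 1500 cells/well, compound-treated 24 h at 37 °C, luminescence read after 10 min reagent.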
ELG1 genotox = induces genotoxicity in HEK293T cells with luciferase-tagged ELG1. AID 504466. HEK293T ELG1-luciferase reporter, luminescence, 16 h. Potency, µM (titrated, usually from 46 µM), without a hit: top-dose activity change, positive = activation, actives largely listed as activators. 330,000 tested, 1.3% active; note: % of control where 0% means no effect; nearly all actives have a fitted effect of over 60% in size
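Cells (2,000/well) expressing the ELG1-luciferase fusion are dosed by pin tool and kept 16 hr at 37 °C, 5% CO2. Signal comes from ONE-Glo luciferase reagent after 30 min at room temperature.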
uPA surface inh = blocks generation of uPA at the cell surface; AID 540303; Potency, µM (doses to about 38.3 µM), without a hit: at the highest dose activity change, negative = inhibition, actives largely listed as inhibitors; 330,000 tested, 0.31% active; cell surface uPA generation assay, qHTS; active = well fitted inhibition curve with a large enough effect; inconclusive = small, poorly fitted or top-dose-only effect; inactive = no such curve, though single readings can be large or run the other way; tested in mouse RAW 264.7 cells; note: % is set by controls: 0 for no effect and ±100 for the full control effect; nearly all actives have a fitted effect of over 55% in size
* marks the source's active call; other numbers are inactive results; ? = inconclusive; · = no result given; ! = a repeat was not active; [ ] = dose if it differs, or a comment. Most compounds without a hit are left out; they make up all but 7.3% or so of the library. Unless noted, calls come from the whole dose curve; as a rule, active = well fitted curve in the direction sought with a large enough effect; inconclusive = small, poorly fitted or top-dose-only effect, or another doubt; inactive = no such curve, though single readings can be large; an effect the other way counts as inactive or inconclusive. Potency is the fitted concentration of half-maximal effect.

SMILES | NPC1 promoter act | FLuc modulator | SMN2 splice up | Rab9 prom act | ELG1 genotox | uPA surface inh
COc1ccc(C(=O)NCc2cc(C)nc3ccccc23)cc1 | -13.4% | -6.0% | -53.4% | -19.5% | -8.8% | 7.08µM*
CCn1c(-c2ccccn2)nc2cc(S(=O)(=O)N(C)C)ccc21 | 18.0% | 21.3µM* | · | 27.0% | 7.7% | 0.7%
S=c1[nH]nc(-c2cccs2)n1/N=C/c1cn(-c2ccccc2)nc1-c1ccccc1 | 12.1% | 3.38µM* | · | 5.1% | 1.1% | -5.4%
Cc1cc(Br)ccc1NC(=O)C(NS(=O)(=O)c1cccs1)c1ccccc1 (configuration not stated) | · | -16.9% | 0.9% | · | · | ·
COc1ccc(-n2c(C)cc(C(=O)Cn3nnc4ccccc4c3=O)c2C)cc1 | 23.1% | 12µM* | -3.3% | ? | -2.0% | ?
Oc1ccc2ccccc2c1/C=N/Nc1nnc(-c2ncc[nH]2)c2ccccc12 | -17.8% | 3.38µM* | -115.6% | -29.6% | 17.3% | -15.4%
CCc1ccc2oc(-c3cc(N=Cc4cccc(OC)c4O)ccc3O)nc2c1 | 4.47µM* | 0.426µM* | 14.1µM* | 3.98µM* | ? | -6.0%
C=CCn1c(SCc2ccc(C(=O)Nc3nccs3)cc2)nnc1-c1ccc(C)c(Cl)c1 | 1.2% | 10.7µM* | -97.4% | -0.6% | -13.7% | -12.2%
CCOc1ncccc1C(=O)Nc1ccc(C(=O)Nc2ccc(OC)cc2)cc1 | -5.4% | 3.1% | · | -4.2% | 3.2% | -12.6%
CCCNC(=O)CN1C(=O)c2c(c3ccccc3n2C)C1c1ccc(OC)cc1 (configuration not stated) | · | -9.7% | · | · | · | ·
Cc1ccccc1NC(=O)CCNC(=O)Cn1ccc2ccccc2c1=O | · | 0.2% | 10.8% | · | · | ·
COc1cccc(CCNC(=O)c2cnc3sc(N4CCCC4)nn3c2=O)c1 | · | -10.1% | -2.0% | · | · | ·
Cn1c(CN2CCOCC2)nnc1SCC(=O)Nc1ccc2c(c1)OCCO2 | 15.9% | 1.3% | 8.91µM* | -2.7% | 6.7% | ·
O=C(Nc1nccs1)c1ncc(Cl)c(Cl)c1Cl | -0.3% | 13.5µM* | · | 5.4% | -14.1% | -7.8%
COc1ccc(/C=C/c2nc(C#N)c(NCCc3ccccc3)o2)cc1OC | · | -10.4% | -1.4% | · | · | ·
COc1ccc(CNC(=O)C2CCCN(C(=O)N3CCOc4ccccc43)C2)cc1 (configuration not stated) | · | -17.3% | · | · | · | ·
CCN(CC)c1ccc2c(C)c(Cl)c(=O)oc2c1 | 0.0% | 0.7% | · | 0.4% | 1.0% | -7.0%
CCOc1ccc(C(=O)Nc2c(C(N)=O)oc3ccccc23)cc1 | 14.3% | 10.7µM* | -1.6% | 17.3% | 1.1% | ·
Cc1c(C(=O)N2CCOCC2)sc(NC(=O)Cc2ccccc2)c1C#N | -5.3% | 5.5% | -2.7% | -1.0% | 1.0% | 0.1%
COC(=O)c1c(C)[nH]c(C(=O)/C=C/c2ccc(C)cc2)c1C | 0.7% | 2.13µM* | · | 0.4% | ? | -0.8%
CCC(=O)N=c1sc2c(OC)ccc(OC)c2n1C | · | · | · | · | · | 10.4%
Cc1cc(Cl)cc2sc(NC(=O)c3ccco3)nc12 | ? | 9.53µM* | · | 2.24µM* | 2.91µM* | -5.6%
O=C(NC1CC(=O)N(c2ccc(Cl)cc2)C1)C1CCCCC1 (configuration not stated) | · | 0.5% | · | · | · | ·
Cc1ccc(-n2nc(CO)c(C(=O)NCCCc3ccccc3)n2)cc1C | · | 5.36µM* | 16.4% | · | · | ·
O=c1c2ccccc2nc(-c2ccco2)n1Cc1ccccc1 | · | 13.5µM* | ? | · | · | ·
SMILES | NPC1 promoter act | FLuc modulator | SMN2 splice up | Rab9 prom act | ELG1 genotox | uPA surface inh
Cc1ccc(C)c(Cn2c(=O)n(CCCCC(=O)NCc3ccc4c(c3)OCO4)c(=O)c3ccccc32)c1 | · | -1.0% | -2.6% | · | · | ·
Cc1ccc(CCNC(=O)NC(C)(C)C)cc1 | ? | ? | 3.55µM* | ? | 13.1% | 1.2%
CSc1nc2ccc(NC(=O)c3ccc(=O)n(C)n3)cc2s1 | 28.3% | 16.9µM* | -17.1% | ? | 22.1% | -2.2%
C=CCn1cc(/C=N/NC(=O)COc2cccc3cccnc23)c2ccccc21 | -0.4% | ? | 12.2% | 0.9% | 2.1% | -3.8%
C=CCn1c(C)cc(C(=O)CN2C(=O)c3ccccc3S2(=O)=O)c1C | -32.0% | 1.51µM* | · | -34.7% | -4.1% | -10.1%
S=c1[nH]c2cc(-c3ccccc3)ccc2o1 | 5.4% | 21.3µM* | · | 15.8% | 4.3% | -7.1%
Cc1ccc2oc(-c3ccc(NC(=O)c4cccnc4)cc3)nc2c1 | 2.51µM* | 6.01µM* | 2µM* | 2.24µM* | ? | 7.6%
CC(OC(=O)c1ccc([N+](=O)[O-])o1)C(=O)Nc1nc(-c2ccc(F)c(F)c2)cs1 (configuration not stated) | ? | 23.9µM* | · | ? | 13.6% | -7.0%
Cn1cccc1C(=O)C(=O)Nc1cc(Cl)cc(Cl)c1 | ? | ? | -4.4% | ? | 24.7% | 2.3%
Cc1ccccc1-c1noc(-c2cc(-c3ccc(F)cc3)n[nH]2)n1 | · | 5.6% | · | · | · | ·
C/C(=N\Nc1ccc(C)c(Cl)c1)c1cccnc1 | ? | 15.1µM* | · | ? | 17.3% | -3.1%
COc1ccc(OCC(=O)Nc2nnc(S(=O)(=O)N3CCCCCC3)s2)cc1 | 1.5% | 15.1µM*! | · | -1.1% | -1.2% | 6.7%
CCc1nc2cccnc2n1-c1ccc(CC(=O)Nc2ccc(C)cc2)cc1 | · | -1.5% | · | · | · | ·
Cc1cc(Br)ccc1NC(=O)CCSc1ccccc1 | 1.3% | 2.1% | 1.3% | 5.4% | 0.6% | -8.8%
COc1ccc2cc(CCC(C)=O)ccc2c1 | ? | ? | 12.6µM* | ? | · | ?
COc1ccccc1NC(=O)Nc1nc(CC(=O)Nc2cc(F)ccc2F)cs1 | 1.3% | ? | · | -0.3% | -5.6% | 8.1%
Cc1nc2nc(-c3ccc(Cl)cc3)[nH]n2c(=O)c1Cc1ccccc1 | ? | 3.01µM* | ? | 26.8% | ? | -3.7%
CCOC(=O)C1(Cc2cccc(OC)c2)CCCN(Cc2cc(OC)c(O)c(OC)c2)C1 (configuration not stated) | 3.8% | -2.5% | · | 7.0% | -3.9% | 7.9%
